Test results published in PubChem BioAssay AID1159580 (chemical genetic matrix, 2015).
About 2,000 (36%) of roughly 5,500 compounds were called active. About 18% were inconclusive and are not listed. Cut-off read from the data, not from the text of the source: active = normalized growth mostly below about 0.91 (no sharp cut-off); inconclusive = no clear call, values can overlap the other calls; inactive = mostly above about 0.92. The list shows a part of the results.

Experiment: chemical genetic growth profiling, strain panel (AID 1159580);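 note: tested at 20 µM; growth read once vehicle control cultures reached saturation at 30 °C; 1 = growth at the plate median or of vehicle wells; lower values mean less growth of the strain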
Conditions: S. cerevisiae deletion strains, growth OD

Measured: normalized growth

COc1cc(C(=O)O[C@H]2CC[C@@]3(C)[C@@H]4CC[C@H]5[C@]6(O)C[C@H](O)[C@@]7(O)[C@@H](CN8C[C@@H](C)CC[C@H]8[C@@]7(C)O)[C@]6(O)C[C@@]53O[C@]24O)cc(OC)c1OC
inactive: locus YAL021C, strain ccr4, hits give low values 1 | locus YAL026C, strain drs2, hits give low values 1.02 | locus YAL030W, strain snc1, hits give low values 0.996 | locus YBL061C, strain skt5, hits give low values 0.994 | locus YBR009C, strain hhf1, hits give low values 1.01 | locus YBR021W, strain FUR4, hits give low values 1.01 | locus YBR023C, strain chs3, hits give low values 0.996 | locus YBR171W, strain sec66, hits give low values 1.02 | locus YBR229C, strain ROT2, hits give low values 0.955 | locus YBR231C, strain swc5, hits give low values 0.994 | locus YBR279W, strain paf1, hits give low values 1.01 | locus YCL011C, strain gbp2, hits give low values 0.997 | locus YCL016C, strain dcc1, hits give low values 1 | locus YCL029C, strain bik1, hits give low values 0.98 | locus YCL061C, strain MRC1, hits give low values 1 | locus YCL069W, strain vba3, hits give low values 1 | locus YCR088W, strain abp1, hits give low values 1.01 | locus YDL005C, strain med2, hits give low values 0.973 | locus YDL035C, strain GPR1, hits give low values 1 | locus YDL040C, strain nat1, hits give low values 1 | locus YDL074C, strain BRE1, hits give low values 1.03 | locus YDL101C, strain DUN1, hits give low values 0.989 | locus YDL134C, strain PPH21, hits give low values 0.979 | locus YDL185W, strain tfp1, hits give low values 0.978 | locus YDL192W, strain arf1, hits give low values 1.01 | locus YDR001C, strain nth1, hits give low values 1.01 | locus YDR069C, strain doa4, hits give low values 0.998 | locus YDR101C, strain arx1, hits give low values 1.03 | locus YDR137W, strain rgp1, hits give low values 0.965 | locus YDR159W, strain sac3, hits give low values 0.972 | locus YDR162C, strain NBP2, hits give low values 0.985 | locus YDR195W, strain ref2 0.967 | locus YDR297W, strain sur2, hits give low values 1.01 | locus YDR318W, strain mcm21, hits give low values 0.972 | locus YDR334W, strain swr1, hits give low values 1.01 | locus YDR335W, strain msn5, hits give low values 1.01 | locus YDR388W, hits give low values 0.993 | locus YDR392W, strain spt3, hits give low values 0.996 | locus YDR502C, strain sam2, hits give low values 1 | locus YEL003W, strain gim4, hits give low values 1 | locus YEL037C, strain rad23, hits give low values 1.03 | locus YEL061C, strain CIN8 (second series), hits give low values 1.02 | locus YEL061C, strain CIN8, hits give low values 0.993 | locus YER015W, strain faa2, hits give low values 0.998 | locus YER016W, strain bim1, hits give low values 0.995 | locus YER110C, hits give low values 0.975 | locus YER111C, strain swi4, hits give low values 1 | locus YER155C, strain BEM2 (second series), hits give low values 1 | locus YER155C, strain BEM2, hits give low values 0.99 | locus YER167W, strain BCK2, hits give low values 0.993 | locus YFR010W, strain ubp6, hits give low values 1.02 | locus YGL078C, strain dbp3, hits give low values 0.999 | locus YGL086W, strain mad1, hits give low values 1.05 | locus YGL167C, strain pmr1, hits give low values 0.999 | locus YGL173C, strain kem1, hits give low values 1 | locus YGL227W, strain vid30, hits give low values 1.01 | locus YGL240W, strain doc1, hits give low values 0.978 | locus YGL248W, strain PDE1, hits give low values 0.998 | locus YGL253W, strain hxk2, hits give low values 1 | locus YGR078C, strain PAC10, hits give low values 0.99 | locus YGR135W, strain pre9, hits give low values 0.99 | locus YGR229C, strain SMI1, hits give low values 1.02 | locus YGR252W, strain gcn5, hits give low values 0.957 | locus YHR013C, strain ard1, hits give low values 0.962 | locus YHR027C, strain rpn1, hits give low values 1.01 | locus YHR030C, strain SLT2, hits give low values 1 | locus YHR079C, strain IRE1 (second series), hits give low values 0.992 | locus YHR094C, strain hxt1, hits give low values 0.971 | locus YHR129C, strain ARP1, hits give low values 0.985 | locus YHR142W, strain chs7, hits give low values 1.02 | locus YHR200W, strain rpn10, hits give low values 0.987 | locus YIL066C, strain RNR3, hits give low values 0.983 | locus YIL073C, strain SPO22, hits give low values 1.02 | locus YIL125W, strain kgd1, hits give low values 1 | locus YIR030C, strain dcg1, hits give low values 0.993 | locus YJL092W, strain hpr5, hits give low values 1.02 | locus YJL095W, strain BCK1 (second series), hits give low values 0.993 | locus YJL095W, strain BCK1, hits give low values 0.998 | locus YJL115W, strain asf1, hits give low values 1 | locus YJL129C, strain trk1, hits give low values 1.01 | locus YJL134W, strain LCB3, hits give low values 0.985 | locus YJL154C, strain vps35, hits give low values 1.01 | locus YJL164C, strain tpk1, hits give low values 0.999 | locus YJL166W, strain qcr8, hits give low values 1.01 | locus YJL168C, strain set2, hits give low values 0.996 | locus YJL187C, strain SWE1 (second series), hits give low values 1.01 | locus YJL187C, strain SWE1, hits give low values 1.01 | locus YJR043C, strain POL32, hits give low values 0.993 | locus YKL009W, strain mrt4, hits give low values 0.981 | locus YKL068W, hits give low values 0.988 | locus YKL085W, strain MDH1 (second series), hits give low values 1 | locus YKL085W, strain MDH1, hits give low values 1 | locus YKL160W, strain elf1, hits give low values 1 | locus YKR001C, strain vps1, hits give low values 1.06 | locus YKR026C, strain gcn3, hits give low values 1.01 | locus YKR091W, strain srl3, hits give low values 1 | locus YLL001W, strain dnm1, hits give low values 1.01 | locus YLL026W, hits give low values 0.989 | locus YLL041C, strain sdh2, hits give low values 1.01 | locus YLR027C, strain aat2, hits give low values 0.977 | locus YLR039C, strain RIC1, hits give low values 0.972 | locus YLR058C, strain SHM2, hits give low values 0.978 | locus YLR102C, strain apc9, hits give low values 0.985 | locus YLR221C, strain rsa3, hits give low values 1 | locus YLR258W, strain gsy2, hits give low values 0.98 | locus YLR262C, strain YPT6 (second series), hits give low values 0.954 | locus YLR262C, strain YPT6, hits give low values 0.975 | locus YLR268W, strain sec22, hits give low values 1.04 | locus YLR320W, strain mms22, hits give low values 0.986 | locus YLR330W, strain CHS5, hits give low values 1 | locus YLR342W, strain FKS1 (second series), hits give low values 1.03 | locus YLR342W, strain FKS1, hits give low values 0.986 | locus YLR357W, strain rsc2, hits give low values 0.974 | locus YLR370C, strain arc18, hits give low values 0.985 | locus YLR371W, strain rom2, hits give low values 0.991 | locus YLR384C, strain iki3, hits give low values 0.974 | locus YLR418C, strain cdc73, hits give low values 0.977 | locus YML016C, strain PPZ1, hits give low values 0.998 | locus YML032C, strain rad52, hits give low values 0.96 | locus YML120C, strain ndi1, hits give low values 1 | locus YML124C, strain tub3, hits give low values 0.985 | locus YMR058W, strain fet3, hits give low values 1 | locus YMR078C, strain ctf18, hits give low values 0.99 | locus YMR125W, strain sto1, hits give low values 1.02 | locus YMR129W, hits give low values 1 | locus YMR205C, strain PFK2, hits give low values 1 | locus YMR223W, strain ubp8, hits give low values 0.964 | locus YMR231W, strain pep5, hits give low values 0.999 | locus YMR307W, strain GAS1, hits give low values 1.07 | locus YNL067W, strain RPL9B, hits give low values 0.997 | locus YNL071W, strain lat1, hits give low values 1 | locus YNL153C, strain GIM3, hits give low values 1.01 | locus YNL209W, strain ssb2, hits give low values 0.997 | locus YNL233W, strain BNI4, hits give low values 1.01 | locus YNL248C, strain rpa49, hits give low values 1.01 | locus YNL250W, strain rad50, hits give low values 0.977 | locus YNL271C, strain bni1, hits give low values 0.993 | locus YNL298W, strain CLA4, hits give low values 0.971 | locus YNL307C, strain MCK1, hits give low values 0.986 | locus YNL322C, strain KRE1 (second series), hits give low values 0.989 | locus YNL322C, strain KRE1, hits give low values 0.996 | locus YNR049C, strain mso1, hits give low values 0.987 | locus YNR052C, strain pop2, hits give low values 0.996 | locus YOL012C, strain htz1 1.37 | locus YOL147C, strain pex11, hits give low values 0.985 | locus YOR001W, strain rrp6, hits give low values 0.988 | locus YOR061W, strain CKA2, hits give low values 0.962 | locus YOR069W, strain VPS5, hits give low values 0.996 | locus YOR070C, strain gyp1, hits give low values 1.01 | locus YOR080W, strain dia2, hits give low values 1.01 | locus YOR083W, strain WHI5, hits give low values 1 | locus YOR106W, strain vam3, hits give low values 0.999 | locus YOR136W, strain idh2, hits give low values 0.985 | locus YOR144C, strain elg1, hits give low values 0.98 | locus YOR184W, strain ser1, hits give low values 0.976 | locus YOR265W, strain rbl2, hits give low values 0.983 | locus YOR270C, strain vph1, hits give low values 1.11 | locus YOR290C, strain snf2, hits give low values 1.02 | locus YOR316C, strain cot1, hits give low values 0.976 | locus YPL051W, strain arl3, hits give low values 0.998 | locus YPL055C, strain LGE1, hits give low values 1.01 | locus YPL078C, strain atp4, hits give low values 0.998 | locus YPL106C, strain sse1, hits give low values 0.968 | locus YPL240C, strain hsp82, hits give low values 0.992 | locus YPR119W, strain clb2, hits give low values 0.979 | locus YPR141C, strain kar3, hits give low values 0.981 | locus YPR163C, strain tif3, hits give low values 1.01 | locus YPR167C, strain met16, hits give low values 0.978 | strain wtn01, hits give low values 1.04
